In the supplement of paper PMC10670038:
Structures can show the parent of a compound that is named as a salt. ± gives the standard deviation of the averaged measurements. In all, about 2,000 compounds were measured (“relative cell viability vs DMSO, compound + 0.2 uM CuET”: median about 1, lowest 2% from about 0.25 on). This is one part of a sample in which the lowest values are shown more often than they occur.

These compounds were tested on TE10 (assay: relative cell viability vs DMSO, compound + 0.2 uM CuET (fraction); TE10 is an esophageal squamous carcinoma line; higher = less cytotoxic). Conditions: 2 µM; co-treatment: CuET (bis(diethyldithiocarbamate)copper) 0.2 uM; 48 h.
Experimental: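 TE10 ESCC cells (1,000/well, 384-well plates) were treated with Selleck bioactive library compounds at 2 uM combined with 0.2 uM CuET (copper diethyldithiocarbamate) for 48 h. Viability was read by CellTiter-Glo and expressed relative to DMSO wells. Two technical replicates (A, B).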

SMILES | relative cell viability
N#CC(C#N)=Cc1ccc(O)c(O)c1 | 0.937 ± 0.14
CC1=C(O)C(=O)C=C2C1=CC=C1[C@@]2(C)CC[C@@]2(C)[C@@H]3C[C@](C)(C(=O)O)CC[C@]3(C)CC[C@]12C [Celastrol] | 0.154 ± 0.0064
CCN1CCN(C(=O)Cc2ccc(Nc3ncc(F)c(Nc4ccc(C(=O)Nc5ccccc5Cl)cc4)n3)cc2)CC1 [Aurora A Inhibitor I] | 0.182 ± 0.01
CC(=O)OC12COC1CC(O)C1(C)C(=O)C(O)C3=C(C)C(O)CC(O)(C(OC(=O)c4ccccc4)C21)C3(C)C (stereo not given) [10-Deacetylbaccatin-III] | 0.849 ± 0.011
C=C[C@H]1CN2CC[C@H]1C[C@H]2[C@H](O)c1ccnc2ccccc12 [Cinchonidine] | 1.03 ± 0.057
CC(C)=CCC[C@]1(C)C=Cc2c(O)c3c(c(CC=C(C)C)c2O1)O[C@]12C(=C[C@@H]4C[C@H]1C(C)(C)O[C@@]2(C/C=C(/C)C(=O)O)C4=O)C3=O [Gambogic Acid] | 0.2853 ± 0.00092
Cc1cc(C(=O)CN2CCCC2)c(C)n1-c1ccc(F)cc1 | 0.959 ± 0.085
NCC(O)c1ccc(O)cc1 (racemic) [(+,-)-Octopamine HCl] | 0.697 ± 0.56
O=c1cccc2n1C[C@@H]1CNC[C@H]2C1 [Cytisine] | 1.07 ± 0.033
C[C@@H]1CC[C@H]2[C@@H](C)C(=O)O[C@@H]3O[C@@]4(C)CC[C@@H]1[C@]32OO4 [Artemisinin] | 1.08 ± 0.11
